DRD3 antagonist = blocks the human D3 dopamine receptor | P35462 | D3R cells, DiscoveRx beta-arrestin luminescence, antagonist mode; hits give low values | max response, negative = inhibition, % | 2.5% of 360,000 active; in the data active = max response below about -50%; inconclusive = no clear call, values can overlap the other calls; also: % is scaled to controls: 0 for no effect and ±100 for the full control effect
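Cells expressing the human receptor were seeded at 1500 cells/well, incubated overnight at 37 degrees C in 5% CO2, then exposed to library compounds with dopamine controls for 90 minutes at 37 degrees C before luminescent detection.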
PI5P4Ka inh = blocks human PI5P4K alpha kinase activity. PI5P4Kalpha enzyme, ADP-Glo luminescence, 60 min; hits give low values. P48426. max response, %. 1.2% of 330,000 active; active = max response of -50% or lower; inconclusive = between -30% and -50%; inactive = -30% or higher; also: value at the top dose of about 77 µM; % is scaled to controls: 0 for no effect and ±100 for the full control effect
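Human PI5P4Kalpha with substrate in 0.038 M HEPES pH 7.4, 0.28 mM EGTA, 0.1% CHAPS, 5% DMSO; reaction started with 5 microM ATP (final), 60 min at room temperature. ADP formed read by ADP-Glo luminescence.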
LDHA block = LDHA (human) enzyme inhibition; P00338; purified LDHA, NADH/diaphorase-resazurin fluorescence; hits give low values; activity change, % (values are at about 110 or 230 µM); 0.15% of 480,000 active; AID 1347041; in the data active = activity change below about -30%; inconclusive = mostly about -25% to -30%;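 also: plate controls were DMSO wells for no effect and wells without enzyme for full effect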
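Human LDH5 at 2 nM final in Tris HCl pH 7.4 with 0.06 mM NADH and 0.2 mM pyruvate, reacted 5 minutes at room temperature. Remaining NADH coupled via diaphorase/resazurin; resorufin fluorescence read at 0 and 20 minutes, normalized to enzyme-free and DMSO wells.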
DRD3 agonist = D3 dopamine receptor (human) agonism. P35462. D3R DiscoveRx beta-arrestin cells, luminescence, 90 min. max activation, %. 0.58% of 410,000 active; in the data active = max activation above about 30%; also: 0% is about no effect
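Agonist mode: compounds and dopamine controls were applied to plated cells for 90 min at 37 degrees C after an overnight attachment at 1500 cells/well. Luminescent read-out followed 30 - 60 minutes at room temperature with DiscoveRx detection reagent.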
PI4K2A inh = PI4K2A (human) kinase inhibition; Q9BTU6; purified PI4K2A, ADP-Glo luminescence, 1 h; hits give low values; activity change, negative = inhibition, % at 76.9 µM; 0.13% of 420,000 active; in the data active = activity change below about -50%; inconclusive = mostly about -30% to -49%;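 also: -100% = wells without enzyme as full effect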
Target sequence (Q9BTU6 whole entry, looked up): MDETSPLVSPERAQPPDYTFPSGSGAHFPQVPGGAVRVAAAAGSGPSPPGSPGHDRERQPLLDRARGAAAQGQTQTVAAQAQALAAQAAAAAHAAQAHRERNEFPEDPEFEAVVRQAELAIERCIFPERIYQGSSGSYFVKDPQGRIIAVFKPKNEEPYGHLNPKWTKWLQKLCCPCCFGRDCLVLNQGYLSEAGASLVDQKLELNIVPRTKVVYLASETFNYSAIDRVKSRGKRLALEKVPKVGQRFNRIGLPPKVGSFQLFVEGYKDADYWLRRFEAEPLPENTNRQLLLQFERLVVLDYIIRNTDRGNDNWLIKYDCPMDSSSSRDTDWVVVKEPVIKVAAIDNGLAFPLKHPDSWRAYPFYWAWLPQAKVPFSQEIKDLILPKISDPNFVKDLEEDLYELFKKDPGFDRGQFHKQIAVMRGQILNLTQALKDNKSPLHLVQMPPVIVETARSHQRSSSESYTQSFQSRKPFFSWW
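Compounds are screened against recombinant PI4K2A using PI as substrate and ATP, the latter dispensed at 300 microM. Reactions run one hour at ambient temperature before ADP-Glo detection; full inhibition defined by wells lacking enzyme.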
An asterisk follows results filed as active; ! = a repeat was not active. Only some compounds are listed: those with a hit (about 3.3% of all), similar ones and a draw of the others.

`CN(CCO)c1ccc(C=NNc2ccc([N+](=O)[O-])cc2S(=O)(=O)Nc2ccccc2C(=O)O)cc1` gave DRD3 antagonist -20, PI5P4Ka inh -55*, LDHA block -7, DRD3 agonist -13 and PI4K2A inh -1.
For COc1ccc(C(c2ccc(OC)cc2)N2CCN(C(=O)c3noc(C)c3[N+](=O)[O-])CC2)cc1 the results were PI4K2A inh -1.
`COc1cc(C(=O)NCc2ccc(OCCN(C)C)cc2)cc(OC)c1OC` gave DRD3 antagonist -95*, PI5P4Ka inh 5, LDHA block -7, DRD3 agonist -86 and PI4K2A inh 2.
For Cc1ccc(C(=O)O/N=C(\N)c2ccccn2)cc1 the results were DRD3 antagonist 4, PI5P4Ka inh -55*, LDHA block -6, DRD3 agonist 0 and PI4K2A inh -86*.
`O=C(CCC(=O)c1cccs1)NNC(=O)c1ccccc1O` gave DRD3 antagonist -2, PI5P4Ka inh -52*, LDHA block 3, DRD3 agonist -16 and PI4K2A inh 0.
Cc1oc(-c2ccc(C(=O)NCc3ccccc3F)cc2)nc1COc1ccccc1 was read as LDHA block -14, DRD3 agonist 34* and PI4K2A inh 0.
For COc1ccc(-c2cnc(NC(=O)NCc3ccccc3)n2C)cc1 the results were LDHA block 9.
Cc1ccc(-c2c3c(=O)n(C)c(=O)n(C)c3cn2N2CCOCC2)cc1 was read as DRD3 antagonist -51*, PI5P4Ka inh 1, LDHA block 1, DRD3 agonist 3 and PI4K2A inh -6.
Screening CCOC(=O)Cc1csc(NS(=O)(=O)c2ccc3c4c(cccc24)C(=O)N3CC)n1 returned DRD3 antagonist -66*, PI5P4Ka inh -4, LDHA block 3, DRD3 agonist 0 and PI4K2A inh -12.
COC(=O)CNC(=O)C1CCCN1C(=O)CNC(=O)OCc1ccccc1 (configuration not stated) was read as DRD3 antagonist -15, PI5P4Ka inh -6, LDHA block -6, DRD3 agonist -4 and PI4K2A inh 2.
For N#Cc1cccc(NCc2c(F)cccc2Cl)c1 the results were LDHA block 5.
For O=C(N/N=C1\CC2CCC1C2)c1sc2ccccc2c1Cl (configuration not stated) the results were LDHA block -1.
For Cc1ccc(OCCN2CCN(c3nc(NCc4ccco4)c4ccccc4n3)CC2)cc1 the results were DRD3 antagonist -78*, PI5P4Ka inh 0, LDHA block 3, DRD3 agonist -26 and PI4K2A inh -4.
COCCn1c(C)cc(C2=NNC(=Nc3ccc(OC)cc3)SC2)c1C was read as DRD3 antagonist -12, LDHA block -1, DRD3 agonist -3 and PI4K2A inh -1.
Screening Cc1cccc(OCC(O)CN2CCN(c3ccccn3)CC2)c1C (configuration not stated) returned DRD3 antagonist -21, PI5P4Ka inh 0, LDHA block -2, DRD3 agonist 68* and PI4K2A inh 2.
For CSc1nc(N2CCN(Cc3ccc4c(c3)OCO4)CC2)c2ccccc2n1 the results were DRD3 antagonist -64*, PI5P4Ka inh 10, LDHA block -4, DRD3 agonist -2 and PI4K2A inh 1.
`Clc1ccc(-c2nc(Cc3ccccc3)no2)cc1` gave DRD3 antagonist -17, PI5P4Ka inh -3, LDHA block -7, DRD3 agonist -8 and PI4K2A inh 2.
`C#Cc1ccc([C@@H]2C=C(C(=O)NCc3ccccc3)O[C@H](OCCCCO)C2)cc1` gave DRD3 antagonist 0, PI5P4Ka inh -64*, LDHA block 13, DRD3 agonist -17 and PI4K2A inh -25.
`CCN(CC)CCCNc1oc(-c2ccc([N+](=O)[O-])cc2)nc1C#N` gave LDHA block -5.
`O=C(CSc1ccsc1[N+](=O)[O-])Nc1cc(F)ccc1F` gave DRD3 antagonist 5, PI5P4Ka inh -94*, LDHA block -3, DRD3 agonist 0 and PI4K2A inh -5.
Cc1ccc2c(c1)N(C(=O)Cn1c(=O)n(CCC(=O)N3CCCCC3)c(=O)c3sccc31)CCO2 was read as LDHA block -23.
